High-throughput results deposited in PubChem BioAssay by National Center for Advancing Translational Sciences (NCATS).
Sampled rows, rich in hits. Any-hit rate of the full collection: about 17%.
TDP1 inh: qHTS Assay for Inhibitors of Tyrosyl-DNA Phosphodiesterase (TDP1) | AID 485290, 2010 | Potency, µM (series often up to 130 µM), actives largely listed as inhibitors | recombinant TDP1, AlphaScreen DNA substrate cleavage | Tyrosyl-DNA phosphodiesterase 1 (Homo sapiens), Q9NUW8 | 0.28% of 350,000 active; further: nearly all actives have a fitted effect of over 40% in size
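Here, a 5' biotin and 3' phosphotyrosine-FITC DNA oligonucleotide reports Tdp1 activity: intact substrate bridges AlphaScreen beads, while cleavage leaves a 3' phosphate and drops signal. All incubations at room temperature.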
TDP1 cell noCPT: qHTS for Inhibitors of human tyrosyl-DNA phosphodiesterase 1 (TDP1): qHTS in cells in absence of CPT; DT40 Tdp1-/- hTDP1 cells, no CPT, ATP luminescence, 48 h; Potency, µM (highest dose often 46.2 µM), hits mostly inhibitors; 15% of 420,000 active; further: nearly all actives have a fitted effect of over 55% in size
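Growth kinetics read by CellTiter-Glo luminescence after ≥48 hr at 37 °C. Cells: DT40 Tdp1-/- stably carrying human TDP1, 400 per well, compound exposure in the absence of CPT (DMSO vehicle).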
ClpP mod: qHTS Assay for Activators of ClpP | ATP-dependent Clp protease proteolytic subunit (Bacillus subtilis (strain 168)), P80244 | purified B. subtilis ClpP, FRET peptide cleavage, 20 min | Potency, µM (top dose mostly 57.5 µM) | 1.9% of 340,000 active | AID 651965, 2013; active means well fitted falling curve with a large enough effect; inconclusive means small, poorly fitted or top-dose-only effect; inactive means no such curve, though single readings can be large or run the other way; further: the source files actives as falling curves though it sought activators and does not explain the sign; nearly all actives have a fitted effect of over 65% in size
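Buffer: 100 mM Tris/HCl pH8, 100 mM KCl, 0.05% low protease BSA, 2.5% glycerol, 0.01% Tween-20. ClpP 10 microg/mL final; 20 min RT; delta FRET normalized to ADEP and DMSO controls.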
TDP1 cell CPT: qHTS for Inhibitors of human tyrosyl-DNA phosphodiesterase 1 (TDP1): qHTS in cells in presence of CPT | chicken DT40 Tdp1-/-;hTDP1 cells + 20 nM CPT, ATP luminescence, 48 h | Potency, µM (highest dose often 46.2 µM), hits mostly inhibitors | 12% of 420,000 active | AID 686979, 2013; further: nearly all actives have a fitted effect of over 55% in size
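Chicken DT40 Tdp1-/- cells complemented with human TDP1, 400 cells/well, exposed to compounds plus 20 nM camptothecin for at least 48 h at 37 C; viability read as ATP content by CellTiter-Glo luminescence.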
A number is an active result; i = inactive; ? = inconclusive; nt = no result given; ! = not confirmed by another sample; [ ] = remark or other dose. Unless noted, the call rests on the fitted dose curve; in most records, active means well fitted curve in the direction sought with a large enough effect; inconclusive means small, poorly fitted or top-dose-only effect, or another doubt; inactive means no such curve, though single readings can be large; an effect the other way counts as inactive or inconclusive.

SMILES	TDP1 inh	TDP1 cell noCPT	ClpP mod	TDP1 cell CPT
Cc1cccc(Cn2nnc3c(=O)[nH]c(C4CCCN(C(=O)c5ccc(C(C)(C)C)cc5)C4)nc32)c1 (stereo not given)	i	21µM	i	?
CCN1CCCC1CNC(=O)c1ccc2c(=O)n(CCOC)c(=O)[nH]c2c1 (stereo not given)	i	i	32µM	i
COc1ccccc1-c1nc(-c2ccc(C)nc2OC)no1	i	?	14µM	?
COc1ccccc1CNC(=O)C1CCN(c2ncnc3c2nc2n3CCCCC2)CC1	i	23.1µM!	i	?
CCN(C(=O)c1cc2c(=O)[nH]c3ccc(C)cc3c2s1)c1ccccc1F	nt	?	nt	13µM
COc1cccc(CNc2ccc3[nH]c(=O)[nH]c3c2)c1OCc1ccc(F)cc1	nt	?	nt	i
Cc1ccccc1OCCn1cnc2cc([N+](=O)[O-])ccc2c1=O	i	20.6µM	nt	18.4µM
COC(=O)CS(=O)(=O)c1ccsc1C(=O)Nc1ccc(F)cc1	i	i	nt	i
COCCCNC(=S)N1CCC(C(=O)c2ccc3c(c2)OCCO3)CC1	i	i	i	?
Cc1cc(=O)[nH]c(N/N=C/c2ccc(OC(=O)c3cccnc3)cc2)n1	i	i	nt	i
CCOC(=O)[C@]12CCC=C1N(Cc1ccco1)C(=O)[C@H](CC(=O)NCCC(C)C)C2	nt	i	i	i
Cc1ccc(NC2=C(CC(=O)O)C(c3ccc(F)cc3)N(c3ccc(C)cc3)C2=O)cc1 (stereo not given)	nt	?	i	i
CCCCCCC(=O)N(O)C1CC(=O)N(c2ccc(C)cc2)C1=O (stereo not given)	i	5.8µM	i	2.9µM
COc1ccc(S(=O)(=O)NCCc2nnc3ccc(SCC(=O)Nc4ccc(C(F)(F)F)cc4)nn23)cc1	i	23µM	i	?
CCC1CCCCN1CCCNC(=O)c1ccc2c(c1)c(C)c(C)n2CC (stereo not given)	i	?	i	?
NS(=O)(=O)c1ccc(CCNC(=O)Cc2cccs2)cc1	nt	i	i	i
Cc1ccc(NC(=S)NCC(C)C)cc1	i	i	i	i
CN1CC(=O)N2C(c3cccc([N+](=O)[O-])c3)c3[nH]c4ccccc4c3C[C@H]2C1=O (stereo not given in full)	nt	1.8µM	i	1µM
Cc1c(NS(=O)(=O)c2ccc(NCCN3CCOCC3)c([N+](=O)[O-])c2)c(=O)n(-c2ccccc2)n1C	i	i	i	i
COc1ccc(/C=C2\Sc3ccc(C(=O)NCCN4CCCCCC4)cc3N(C)C2=O)cc1	i	23µM	i	?
CC(C)(C)C1CCN2CCC[C@](c3ccccc3)(C1)C2OCCCO (stereo not given in full)	nt	?	i	?
COc1ccc(NS(=O)(=O)c2cccc(C(=O)NCC(c3ccc(OC)cc3)N3CCCCC3)c2)cc1 (stereo not given)	nt	i	i	?
Cc1ccc(S(=O)(=O)NCc2ccncc2)cc1	i	3.7µM	i	4.1µM
CC(C)(C)C(=O)Nc1ccc2nc(SCC(=O)N3CCOCC3)sc2c1	i	?	i	i
COC(=O)c1cc(NC(=O)c2cc(C(C)(C)C)nn2Cc2ccc(F)cc2)ccc1N1CCOCC1	i	18µM	i	?
SMILES	TDP1 inh	TDP1 cell noCPT	ClpP mod	TDP1 cell CPT
O=C(c1ccoc1)N1CCN(c2cc(-c3ccncc3)nc3cc(-c4cccc(Cl)c4)nn23)CC1	nt	5.8µM	i	13µM
NC(=O)c1ccccc1OCc1nnc(-c2ccccc2Br)o1	i	29.1µM	nt	23.1µM
COc1cccc(S(=O)(=O)N2CCN(c3nc(-c4cccs4)nc4ccccc34)CC2)c1	i	10µM	i	14µM
CC(C)NC(=O)C1CCN(C(=O)c2cc3sccc3n2Cc2ccc(Cl)cc2)CC1	i	1.46µM	i	1.64µM
N#Cc1c(SCC(=O)N2CCOCC2)nsc1SCC(=O)N1CCOCC1	i	i	i	i
COCCCn1c(C)cc(C(=O)COC(=O)C23CC4CC(CC(O)(C4)C2)C3)c1C	i	?	28µM	i
O=C(NCCNc1ccc([N+](=O)[O-])cc1)c1ccco1	nt	i	nt	i
COc1ccc(CCNC(=O)CCCn2nc(C)c3sc4ccccc4c3c2=O)cc1OC	i	?	i	?
CCOC(=O)CNC(=O)CSc1nc(Cc2ccccc2)nc2ccccc12	i	i	i	?
O=C(/C=C/c1ccccc1Cl)Nc1cccc(S(=O)(=O)NC2=NCCCCC2)c1	i	?	i	?
COc1ccc(CNC(=O)Cn2nc(N3CCN(c4ccccc4)CC3)ccc2=O)c(OC)c1	i	15µM	i	?
O=C(O)c1cc(=O)c2ccc(Cl)cc2[nH]1	i	i	nt	i
COc1ccccc1CNC(=O)C(=O)NCC1CCCN1S(=O)(=O)c1cccs1 (stereo not given)	i	?	i	?
CC1CC(C)CN(S(=O)(=O)c2ccc(C(=O)NCCCn3ccnc3)cc2)C1 (stereo not given)	i	?	i	29µM
Cc1ccc(N(CC(=O)NC(C)C)C(=O)CCC(=O)Nc2nccs2)c(C)c1	nt	i	i	i
CN(C)S(=O)(=O)c1cccc(NC(=S)NN=C(Cc2ccccc2)Cc2ccccc2)c1	i	5.2µM	i	5.8µM
CCN(CC)c1cc2c(cc1F)c(=O)c(S(=O)(=O)c1cccc(C)c1)cn2C	i	?	i	?
O=C(c1sc2cc(Cl)ccc2c1Cl)N1CCN(CCc2ccccn2)CC1	i	?	i	i
Cc1ccc(C(=O)c2cc([N+](=O)[O-])ccc2N2CCOCC2)cc1	i	2.1µM	i	2.1µM
CS(=O)(=O)N(CC(=O)NCc1ccncc1)C1CCCCC1	i	i	nt	i
COc1ccc(N2CC(C(=O)Nc3nnc(SCC(=O)Nc4ccc(NC(C)=O)cc4)s3)CC2=O)cc1 (stereo not given)	nt	i	i	i
CCc1nn(CC(=O)NCc2cccnc2)c(=O)c2cc3occc3n12	i	i	i	i
O=C(Nc1ccccc1OCc1cc(=O)n2ccccc2n1)Nc1ccccc1C(F)(F)F	i	i	i	i
CC(C)(C)Nc1c2ccccc2nc2ccccc12	nt	18µM	nt	21µM
COc1cc2cc(C(c3nnnn3C3CCCCC3)N(C)C3CCCCC3)c(=O)[nH]c2cc1OC (stereo not given)	i	?	?	23µM
Cc1[nH]c2ccccc2c1SCC(=O)N1CCCCCC1	i	i	i	i
Cc1cccc(N2CCN(C(=O)CCc3c(C)nc4c(c3C)c(=O)n(C)c(=O)n4C)CC2)c1C	i	?	i	i
